Assay results taken from PubChem BioAssay AID652040 (Broad Institute, 2013).
Results with a measured potency or affinity are listed apart. Calls of active or inactive are those of the source.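 Rule for the calls: active = falling luciferase signal whose fitted half-maximal concentration is at most twice the top tested dose; inconclusive = flat inhibition between 30 and 70% or a poor curve fit; inactive = the rest.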

Assay: off-target signal loss in HeLa-CEM21 co-culture – HeLa F-luc CTL cells, cherry-picked, counter-screen for HIV-1 Env fusion inhibitor project, dose response (AID 652040);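 note: more negative values mean stronger loss of luciferase signal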
Details: HeLa-F-luc CTL cells with CEM21, firefly luciferase counterscreen; series mostly up to 35 µM
With `Cc1ccc(NC(=O)c2ccc(CN3CCc4ccccc4C3)cc2)cc1` the outcome was “inactive”.
With `COc1ccc(-c2cc(C(=O)NNC(=S)NC(=O)c3c(-c4ccccc4)noc3C)[nH]n2)cc1` the outcome was “inactive”.
With `CCOc1ccc(C(=O)C2CCN(CC(=O)Nc3ccccc3N3CCOCC3)CC2)cc1` the outcome was “inactive”.
For `NC(=S)c1ccc(OCCCc2ccccc2)cc1`, the outcome was “inactive”.
In the case of `O=C(NCc1ccccc1)[C@@H]1CCCN1C(=O)[C@@H]1CCCN1C(=O)c1cccc2ccccc12`, the outcome is reported as “inactive”.
In the case of `CC(C)CNS(=O)(=O)c1ccc(CCC(=O)N2CCN(Cc3ccc4c(c3)OCO4)CC2)cc1`, the outcome is reported as “inactive”.
In the case of `Cc1ccccc1S(=O)(=O)NC(=O)C1(C)CCN1C(=O)CCc1ccc(Cl)cc1Cl` (stereo not given), the outcome is reported as “inactive”.
In the case of `COc1ccc(CCNC(=O)COC(=O)c2cccn2C)cc1`, the outcome is reported as “inactive”.
For `CCN1CCN(S(=O)(=O)c2ccc(Cl)c(C(=O)Nc3ccccc3N3CCCC3)c2)CC1`, the outcome was “inactive”.
In the case of `Fc1ccc(-n2nnnc2-c2cnc(-c3cccs3)nc2C(F)(F)F)cc1`, the outcome is reported as “inactive”.
For `CN(C(=O)c1cccc(NC(=O)Cc2cccc(NC(=O)C3CCCN(C(=O)C4CCC4)C3)c2)c1)C1CCC1` (stereo not given), the outcome was “inactive”.
With `Cc1ccc(Cn2ncc3c(N4CCN(Cc5ccc(Cl)cc5)CC4)ncnc32)cc1` the outcome was “inactive”.
In the case of `CC(C)(C)c1ccc(-c2noc(CCC(=O)NCC3CCCO3)n2)cc1` (stereo not given), the outcome is reported as “inactive”.
For `CC(CCc1ccco1)NC(=O)CCc1nnc2ccc(NCc3ccccc3Cl)nn12` (stereo not given), the outcome was “inactive”.
For `O=C(Nc1nc(-c2ccc3c(c2)OCO3)cs1)c1ccncc1`, the outcome was “inactive”.
In the case of `O=C(CCNC(=O)c1ccc(Br)cc1)NNC(=O)COc1ccccc1F`, the outcome is reported as “inactive”.
In the case of `Cc1ccc(OCCN2CCN(c3ncnc4sc(C)c(C)c34)CC2)cc1`, the outcome is reported as “inactive”.
In the case of `Cc1cc(C(=O)N2CCC(C(=O)O)CC2)c(C(F)(F)F)o1`, the outcome is reported as “inactive”.
For `COc1ccc(CCCC(=O)NCCc2ccccc2)c(C)c1`, the outcome was “inactive”.
For `O=C(Nc1cc2c3c(c1)CC(=O)N3CCC2)c1ccc(Cl)cc1`, the outcome was “inactive”.
With `CCn1ncc(C2=NOC(C(=O)Nc3ccc(C)cc3)C2)c1C` (stereo not given) the outcome was “inactive”.
In the case of `Clc1ccc2c(c1)C(C1=NCCN1)c1ccccc1CS2` (stereo not given), the outcome is reported as “inactive”.
For `CCOC(=O)C1CCCN(Cc2nc(N)nc(Nc3ccc(OC)cc3)n2)C1` (stereo not given), the outcome was “inactive”.
In the case of `COc1ccccc1S(=O)(=O)n1cc(Cc2ccccc2)c(N)n1`, the outcome is reported as “inactive”.
For `O=S(=O)(NCCc1csc(-c2cccnc2)n1)c1ccc(Cl)s1`, the outcome was “inactive”.
In the case of `CCc1cc2c(NCc3ccco3)ncnc2s1`, the outcome is reported as “inactive”.
With `Cc1ccc(S(=O)(=O)NCC(=O)OCC(=O)NCc2ccc3c(c2)OCO3)cc1` the outcome was “inactive”.
With `COc1cc(CSc2nnnn2-c2ccc(C)cc2)cc(OC)c1OC` the outcome was “inactive”.
With `c1ccc(CSc2nnc([C@@H]3CCCN3)o2)cc1` the outcome was “inactive”.
In the case of `O=C(c1cc(COc2cccc(C(F)(F)F)c2)on1)N1CCC(c2ccncc2)CC1`, the outcome is reported as “inactive”.
In the case of `COC(=O)C1CCN(C(=O)COC(=O)c2cc(S(=O)(=O)N3CCOCC3)ccc2C)CC1`, the outcome is reported as “inactive”.
With `Cc1onc(-c2ccccc2)c1C(=O)NC(=S)NNC(=O)c1ccc(O)cc1` the outcome was “inactive”.
With `O=C(NCc1ccccc1)c1ccc(C(=O)NCc2ccccc2)cc1` the outcome was “inactive”.
For `CC(C)CN(C(=O)c1ccc(S(=O)(=O)N2CCCCC2)cc1)C1CCS(=O)(=O)C1` (stereo not given), the outcome was “inactive”.
With `COc1ccc(Nc2ncc(C(=O)N3CCN(c4ccc(F)cc4)CC3)c3ccccc23)cc1` the outcome was “inactive”.
With `COc1ccc(NC(=O)C2(C)CCN2Cc2ccccc2OC(F)F)cc1OC` (stereo not given) the outcome was “inactive”.
In the case of `CCc1ccc(-c2nc(CN3CCC(C(=O)NCCc4ccc(OC)c(OC)c4)CC3)c(C)o2)cc1`, the outcome is reported as “inactive”.
For `c1coc(CNc2c3c(nc4ccccc24)CCC3)c1`, the outcome was “inactive”.
For `COCc1[nH]nc2c1C(c1ccc(F)cc1)N(Cc1ccccc1)C2=O` (stereo not given), the outcome was “inactive”.
For `COc1ccc(NS(=O)(=O)c2ccc3c(c2)OCCO3)cc1OC`, the outcome was “inactive”.
